# Laboratory results from PMC10668032, “Altered binding affinity of SIX1-Q177R correlates with enhanced WNT5A and WNT pathway effector expression in Wilms tumor”.
# Whole data set: some 33,000 sequences, median “e-score” near -0.05, cut for the highest 2% near 0.38. The sample holds the highest values, similar sequences and a random draw of the others, so the mix is not that of the screen.
# Molecular target: T1, SIX1-Q177R homeodomain (human, UniProt Q15475 108-198, Q177R)
# T1 sequence: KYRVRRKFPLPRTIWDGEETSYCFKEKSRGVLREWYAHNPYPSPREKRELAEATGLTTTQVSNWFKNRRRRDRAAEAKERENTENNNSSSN
# Experiment: universal protein binding microarray; Universal all-10-mer PBM (8x60K, AMADID 030236), 300 nM GST-tagged protein, Alexa Fluor 488 anti-GST; buffer, salt, pH and temperature not stated (as in Berger); high values mean tight binding
# Conditions: protein: ivt; tags: N-terminal GST; dsDNA, one strand shown
# Procedure, shortened: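 Homeodomains fused to GST were made by in vitro transcription/translation and measured by anti-GST western blot with a recombinant GST standard curve. At 300 nM final concentration, they were applied in duplicate to universal 'all 10-mer' protein binding microarrays (8×60K format).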
row,Sequence,binding signal [E-score]
1,ATCCCCAC,0.211 ± 0.0453
2,CCACACTC,0.308 ± 0.014
3,ACTACCCG,0.204 ± 0.0121
4,AATGACAC,0.464 ± 0.0115
5,CGTGTCAA,0.409 ± 0.00885
6,GTACAACA,0.2 ± 0.0164
7,AACAGTGT,0.323 ± 0.0244
8,ACCTTGTA,0.203 ± 0.0145
9,ACACGGAG,0.369 ± 0.00835
10,AGGGGTCA,0.28 ± 0.00906
11,CACTCCAA,0.161 ± 0.0414
12,TGTGTTAA,0.171 ± 0.00303
13,AGTCGGTG,0.297 ± 0.0328
14,ATACCCTA,0.312 ± 0.0168
15,CACACACG,0.248 ± 0.0453
16,TGTACCAA,0.164 ± 0.0254
17,GAACACTC,0.374 ± 0.0139
18,CTCAGACA,0.189 ± 0.00366
19,CGACTCCA,0.275 ± 0.014
20,ACACTCGA,0.358 ± 0.0137
21,CACCAAAC,0.283 ± 0.0195
22,AGCGGGTA,0.158 ± 0.0257
23,GGTATCGA,0.2937 ± 0.0007
24,CCCGCTGA,0.159 ± 0.0401

row,Sequence,binding signal [E-score]
1,CGGCTACG,0.164 ± 0.00561
2,AGGACCCC,0.205 ± 0.0283
3,CACCTCAG,0.26 ± 0.0094
4,CTGACTCC,0.2326 ± 0.00123
5,ACACGTCG,0.323 ± 0.0129
6,CAGTATCA,0.2 ± 0.0287
7,GGGTCTCA,0.162 ± 0.0232
8,CAGGTGTA,0.464 ± 0.00823
9,ACACGTCC,0.373 ± 0.00921
10,ACACTCAT,0.388 ± 0.0116
11,ACACGATC,0.385 ± 0.00771
12,AAGCGTGT,0.378 ± 0.00665
13,AGTGTCAT,0.462 ± 0.0172
14,GAACACGC,0.393 ± 0.0119
15,GGTACACC,0.4848 ± 0.00354
16,GGGTCAAA,0.171 ± 0.0267
17,ACACTATG,0.328 ± 0.0294
18,ACTCTACA,0.296 ± 0.00689
19,CGGGTATA,0.21 ± 0.00983
20,GGAGTAGA,0.2198 ± 0.000615
21,CACCTTCA,0.241 ± 0.0302
22,ATTCACTC,0.151 ± 0.0349
23,AAACACGG,0.3488 ± 0.00234
24,CACACGTG,0.362 ± 0.00543

row,Sequence,binding signal [E-score]
1,AGTTCGAA,0.156 ± 0.011
2,CAGCTACA,0.191 ± 0.0188
3,AATATACA,0.18 ± 0.0323
4,GGGATACA,0.234 ± 0.00449
5,GGGACCCC,0.211 ± 0.0329
6,GGGATACC,0.341 ± 0.00451
7,AATAGCAC,0.202 ± 0.00634
8,ACACATAG,0.155 ± 0.0872
9,CCGACCCG,0.176 ± 0.00738
10,ATAACACA,0.2399 ± 0.00217
11,TCCTTACA,0.222 ± 0.0176
12,AGCCACAC,0.208 ± 0.0231
13,AGTTAGGA,0.153 ± 0.019
14,CACCGTTC,0.3236 ± 0.00306
15,ACCTAGGT,0.157 ± 0.0301
16,ATACGGGG,0.171 ± 0.0145
17,ACTGTGTG,0.177 ± 0.0389
18,CGGGTCGC,0.189 ± 0.0605
19,AACACGAG,0.361 ± 0.00448
20,CACTTGAA,0.202 ± 0.00417
21,CCCTTGTA,0.2081 ± 0.00151
22,AACGTGTC,0.3481 ± 0.00176
23,ATGCACCA,0.165 ± 0.000877
24,ACCCCGGC,0.262 ± 0.0281

row,Sequence,binding signal [E-score]
1,ACTTAGGG,0.181 ± 0.0198
2,TATATATA,0.181 ± 0.042
3,CCATACCC,0.218 ± 0.00536
4,CCATACAC,0.3962 ± 0.00378
5,CCACTACA,0.298 ± 0.0151
6,ACACAATC,0.178 ± 0.0434
7,CTACACCA,0.4741 ± 0.00151
8,GCCTACAC,0.442 ± 0.0046
9,TACTAACA,0.185 ± 0.0552
10,TCGGCACA,0.217 ± 0.0118
11,ACGTGTAT,0.321 ± 0.0343
12,TCACCCCA,0.184 ± 0.0578
13,CATACACA,0.205 ± 0.0341
14,TGACACCA,0.4915 ± 0.00377
15,CCCCCGGG,0.195 ± 0.00105
16,ACACAGGG,0.158 ± 0.0633
17,CACTAAAC,0.195 ± 0.0243
18,ACCCGGGC,0.199 ± 0.0334
19,ACACACAC,0.315 ± 0.0422
20,GGAGTCAC,0.3325 ± 0.00242
21,AGGCTACC,0.187 ± 0.00757
22,CACTCACC,0.242 ± 0.0149
